Screening data from PubChem.
This is a sample that favours compounds with a hit; in the whole collection about 3.6% have one here.
esBAF inh: SWI/SNF esBAF complex inhibition; reporter increase, % at 12.5 µM; hit rate 2% among 350,000; AID 602393; mouse ES cells, Bmi1-luciferase knock-in reporter, 24 h; 100% = twice the neutral-well signal; in the data active = activation above about 40%;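 note: a rise in the Bmi1 reporter signal indicates esBAF inhibition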
APOBEC3A inh: human APOBEC3A DNA deaminase inhibition | inhibition, % at 20 µM | recombinant A3A, FAM/TAMRA ssDNA deamination fluorescence | hit rate 0.41% among 330,000 | P31941;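 active = at least 40% inhibition at 20 µM here, with at most 30% in a related deaminase screen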
A3G deaminase: APOBEC3G (human) deaminase inhibition; inhibition, % at 20 µM; AID 493012; hit rate 0.28% among 330,000; Q9HC16; recombinant A3G, ssDNA deamination FAM/TAMRA fluorescence;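 active = inhibition of at least 40% at 20 µM, with no more than 30% in the related APOBEC3A deaminase screen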
Target sequence (Q9HC16 whole entry, looked up): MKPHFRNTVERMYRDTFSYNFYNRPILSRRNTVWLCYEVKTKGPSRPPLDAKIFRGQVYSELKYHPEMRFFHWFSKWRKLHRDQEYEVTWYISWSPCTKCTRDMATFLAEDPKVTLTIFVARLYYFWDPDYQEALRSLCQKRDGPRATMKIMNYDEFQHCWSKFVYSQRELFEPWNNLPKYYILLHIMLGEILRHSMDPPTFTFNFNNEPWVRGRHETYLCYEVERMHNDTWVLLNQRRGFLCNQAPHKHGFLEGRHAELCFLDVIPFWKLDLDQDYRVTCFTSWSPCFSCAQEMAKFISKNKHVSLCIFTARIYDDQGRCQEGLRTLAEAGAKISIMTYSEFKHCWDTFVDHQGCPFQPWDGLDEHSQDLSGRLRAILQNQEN
MITF act: activators of MITF-driven TRPM1 promoter activity in SK-MEL-5 cells; SK-MEL-5 TRPM1-promoter luciferase, 24 h; % of positive control, neutral wells = 0; activation, % at 12.5 µM; hit rate 0.75% among 300,000;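 active = mean activation of at least 80% with every replicate also reaching 80%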
PHOSPHO1 block: inhibitors of human PHOSPHO1 phosphatase. recombinant PHOSPHO1, absorbance phosphatase assay. inhibition, % at 13.3 µM. Q8TCT1. AID 1565. hit rate 1.1% among 290,000; in the data active = inhibition above about 60%
Wnt bcat act: activators of Wnt/beta-catenin signaling; Wnt/beta-catenin reporter cell assay, activator, plate reader; activation, % at 9.35 µM; hit rate 1.2% among 300,000; in the data active = activation above about 30%, passing the limit was not always enough
A3G conf: APOBEC3G (human) deaminase inhibition, confirmed | inhibition, % at 20 µM | hit rate 72% among 890 | AID 493152 | shares compounds with A3G deaminase | recombinant A3G ssDNA deaminase, UDG/FAM-TAMRA fluorescence;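 active = inhibition reaching a set limit in any replicate at 20 µM, the limit being 80% of the first screen's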
UDG A3G counter: E. coli UDG inhibition in APOBEC3G counter-screen; shares compounds with A3G deaminase; UDG counterscreen, FAM/TAMRA oligo fluorescence; inhibition, % at 20 µM; 710 tested, under 10 active; AID 504715;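 active = compounds giving 40% or more inhibition at 20 µM in any one of the three replicates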;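 note: inhibitors lower the FAM signal released by uracil excision and alkaline cleavage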
Target sequence (P12295 whole entry, looked up): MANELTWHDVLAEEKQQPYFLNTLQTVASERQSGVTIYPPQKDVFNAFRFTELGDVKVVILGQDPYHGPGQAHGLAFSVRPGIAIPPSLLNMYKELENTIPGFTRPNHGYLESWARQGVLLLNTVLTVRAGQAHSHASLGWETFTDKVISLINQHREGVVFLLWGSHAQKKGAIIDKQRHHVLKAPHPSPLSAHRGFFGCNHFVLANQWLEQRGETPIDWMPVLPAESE
Of the large screens only hits and unclear results are named; the others gave an inactive call (follow-up assays come after a bar, where shown).

COc1ccc(S(=O)(=O)Nc2ccc3c(c2)C(=O)N([C@@H](C)CO)C[C@H](C)[C@@H](CN(C)CC2CCCCC2)OCCCC[C@H](C)O3)cc1	none (no result: APOBEC3A inh, A3G deaminase, MITF act, PHOSPHO1 block, Wnt bcat act)
S=c1nc(C2CCCCC2)[nH][nH]1	A3G deaminase 43 (no result: Wnt bcat act) | A3G conf 87 | UDG A3G counter inactive
CCn1c(SCC(=O)n2c(C)c(C)c3ccccc32)nnc1-c1ccco1	none (no result: MITF act)
Cn1c(-c2sccc2OCc2ccccc2)n[nH]c1=S	A3G deaminase 45, PHOSPHO1 block 99 (no result: MITF act, Wnt bcat act) | A3G conf 78 | UDG A3G counter inactive
Cc1nn2cc(-c3cccc(Cl)c3)cnc2c1Br	none (no result: esBAF inh)
CCCCCCNC(=O)N[C@@H](C(=O)NCCC[C@H]1CN2C(=NC[C@@H]2Cc2ccccc2)N1CCc1cccc(OC)c1)C(C)C	A3G deaminase 54 (no result: esBAF inh, MITF act, Wnt bcat act) | A3G conf 32
Cc1ccc(-c2cnc3c(c2)C(=O)N([C@H](C)CO)C[C@@H](C)[C@@H](CN(C)C(=O)c2cccc(F)c2)O3)cc1	none (no result: APOBEC3A inh, A3G deaminase, MITF act, PHOSPHO1 block, Wnt bcat act)
CO[C@@H]1CN(C)C(=O)c2ccc(NS(C)(=O)=O)cc2OC[C@H](C)N(C(=O)C2CCOCC2)C[C@@H]1C	none (no result: APOBEC3A inh, A3G deaminase, MITF act, PHOSPHO1 block, Wnt bcat act)
CC(=O)N(C1=C(Cl)C(=O)c2ccccc2C1=O)C1CCCCC1	A3G deaminase 83 (no result: esBAF inh, MITF act) | A3G conf 92 | UDG A3G counter inactive
Cc1ccccc1S(=O)(=O)NCC[C@H]1CC[C@H](NC(=O)C2CCC2)[C@@H](CO)O1	none (no result: APOBEC3A inh, A3G deaminase, MITF act, PHOSPHO1 block, Wnt bcat act)
Cc1noc(C)c1S(=O)(=O)N(C)C[C@H]1Oc2ccc(NS(=O)(=O)c3cn(C)cn3)cc2C(=O)N([C@@H](C)CO)C[C@H]1C	none (no result: APOBEC3A inh, A3G deaminase, MITF act, PHOSPHO1 block, Wnt bcat act)
Cc1[nH]n(-c2ccccc2)c(=S)c1C=NCCCN=Cc1c(C)[nH]n(-c2ccccc2)c1=S	A3G deaminase 62 | A3G conf 54 | UDG A3G counter inactive
COC(=O)[C@]1(C)N[C@H](CN(C)C(=O)COc2ccccc2)[C@@H]2C(=O)N(C)C(=O)[C@@H]21	A3G deaminase 74 (no result: PHOSPHO1 block) | A3G conf inactive
O=c1[nH]c(SCc2ccccc2[N+](=O)[O-])nc2nc[nH]c12	A3G deaminase 61 | A3G conf inactive | UDG A3G counter inactive
C[C@@H]1CN([C@H](C)CO)C(=O)c2cc(NC(=O)Nc3cccc4ccccc34)ccc2O[C@@H]1CN(C)S(=O)(=O)c1cccs1	none (no result: APOBEC3A inh, A3G deaminase, MITF act, PHOSPHO1 block, Wnt bcat act)
N#Cc1cc(-c2ccccc2)[nH]c1-c1nccc2ccccc12	A3G deaminase 41 | A3G conf inactive
COC(=O)c1sc(NC(=O)c2cc(-c3ccccc3)nc3ccccc23)c(C#N)c1C	A3G deaminase 64, PHOSPHO1 block 96 (no result: Wnt bcat act) | A3G conf 58 | UDG A3G counter inactive
CCCC#Cc1cnc2c(c1)C(=O)N([C@H](C)CO)C[C@H](C)[C@@H](CN(C)C(=O)Cc1ccncc1)O2	none (no result: APOBEC3A inh, A3G deaminase, MITF act, PHOSPHO1 block, Wnt bcat act)
CCOc1ccc(NC(=O)CN(C)CC(=O)Nc2cc(Cl)ccc2C#N)cc1OCC	A3G deaminase 91 | A3G conf inactive
COc1ccc(NC(=O)N(C)C[C@@H]2Oc3c(NC(=O)c4nc5ccccc5s4)cccc3C(=O)N([C@@H](C)CO)C[C@@H]2C)cc1	none (no result: APOBEC3A inh, A3G deaminase, MITF act, PHOSPHO1 block, Wnt bcat act)
CCOc1cc(/C=C2\CCCc3c2nc2ccccc2c3C(=O)O)ccc1OC	A3G deaminase 48 | A3G conf inactive
COc1ccc(NC(=O)c2cc(Br)c(Br)s2)cn1	none
CO[C@H]1CN(C)C(=O)c2ccc(NS(C)(=O)=O)cc2OC[C@@H](C)N(C(=O)CC2CC2)C[C@@H]1C	none (no result: APOBEC3A inh, A3G deaminase, MITF act, PHOSPHO1 block, Wnt bcat act)
CN(C)C(=O)C[C@@H]1C[C@H]2c3cc(NS(=O)(=O)c4ccc(F)cc4)ccc3O[C@H]2[C@H](CO)O1	none (no result: APOBEC3A inh, A3G deaminase, MITF act, PHOSPHO1 block, Wnt bcat act)
Cn1c(-c2ccc(C(C)(C)C)cc2)n[nH]c1=S	esBAF inh 50, A3G deaminase 41, PHOSPHO1 block 69 (no result: Wnt bcat act) | A3G conf 73 | UDG A3G counter inactive
S=c1nc(-c2ccco2)[nH][nH]1	A3G deaminase 81, PHOSPHO1 block 98 (no result: Wnt bcat act) | A3G conf 94 | UDG A3G counter inactive
Cc1ccc(NNS(=O)(=O)c2ccc(C)cc2)cc1	A3G deaminase 69 (no result: MITF act) | A3G conf 65 | UDG A3G counter inactive
Cc1nc(-c2ccccc2)sc1-c1n[nH]c(=S)n1C	A3G deaminase 43 (no result: MITF act, Wnt bcat act) | A3G conf 76 | UDG A3G counter inactive
C[C@@H]1CN([C@@H](C)CO)C(=O)c2cc(-c3ccc(F)cc3)cnc2O[C@H]1CN(C)Cc1ccc(C(=O)O)cc1	none (no result: APOBEC3A inh, A3G deaminase, MITF act, PHOSPHO1 block, Wnt bcat act)
COc1cc(N=c2ssnc2Cl)cc(OC)c1	A3G deaminase 65 | A3G conf 65
COc1cc2c(cc1OC)CN(C(=O)c1ccncc1)CC2	none
COC(=O)C[C@H]1CC[C@@H]2[C@H](COc3ccc(NC(=O)c4ccc(OC)cc4)cc3C(=O)N2C)O1	none (no result: APOBEC3A inh, A3G deaminase, MITF act, PHOSPHO1 block, Wnt bcat act)
Cc1nnc(NC(=O)c2ccccc2F)s1	none
Cc1ccc2nc(NCc3ccccc3)[nH]c2c1	none (no result: APOBEC3A inh, A3G deaminase)
CCc1ccc(N2CSC3=C(C#N)C(c4cccs4)CC(=O)N3C2)cc1 (stereo not drawn)	A3G deaminase 49, PHOSPHO1 block 73 (no result: Wnt bcat act) | A3G conf 50 | UDG A3G counter inactive
Cc1nnn(-c2nonc2N)c1C(=O)N/N=C/c1ccccc1O	A3G deaminase 44 (no result: esBAF inh, Wnt bcat act) | A3G conf 40 | UDG A3G counter inactive
Cc1ccc(NC(=O)CSc2nc3nc(C)c(Br)cc3[nH]2)cc1F	none
Cc1ccc(N2C(N)=C(C#N)C(c3cccs3)C3=C2CC(C)(C)CC3=O)cc1 (stereo not drawn)	none
COCC(=O)Nc1ccc2c(c1)C(=O)N(C)C[C@H](OC)[C@H](C)CN(Cc1cncnc1)[C@@H](C)CO2	none (no result: APOBEC3A inh, A3G deaminase, MITF act, PHOSPHO1 block, Wnt bcat act)
COc1cc(/C=C2\CCCc3c2nc2ccccc2c3C(=O)O)cc(Br)c1O	none
C[C@H]1CN([C@@H](C)CO)C(=O)Cc2cc(N(C)C)ccc2O[C@@H]1CN(C)Cc1ccc(Oc2ccccc2)cc1	none (no result: APOBEC3A inh, A3G deaminase, MITF act, PHOSPHO1 block, Wnt bcat act)
C[C@@H]1CN([C@@H](C)CO)C(=O)c2cc(C#C[C@@H](C)O)cnc2O[C@@H]1CN(C)C(=O)c1ccncc1	none (no result: APOBEC3A inh, A3G deaminase, MITF act, PHOSPHO1 block, Wnt bcat act)
O=Cc1ccc(OCc2ccccn2)cc1	none
COc1ccc(C2CC(=O)N3CN(c4ccc(C)c(Cl)c4)CSC3=C2C#N)cc1OC (stereo not drawn)	A3G deaminase 45, PHOSPHO1 block 81 | A3G conf inactive | UDG A3G counter inactive
Nc1nc(SCc2ccc(Cl)cc2)ns1	none (no result: Wnt bcat act)
N#Cc1cccc(N=c2ssnc2Cl)c1	A3G deaminase 74 (no result: esBAF inh) | A3G conf 88 | UDG A3G counter inactive
Cc1ccc(N2CSC3=C(C#N)C(c4cccs4)CC(=O)N3C2)cc1 (stereo not drawn)	esBAF inh 54, A3G deaminase 45 | A3G conf 59 | UDG A3G counter inactive
Cc1cc(-c2n[nH]c(=S)n2-c2ccc(F)cc2)nn1C	A3G deaminase 63 (no result: esBAF inh) | A3G conf 60 | UDG A3G counter inactive
